This is part of a sample that, as a whole, favours compounds with a hit. Of some 83,000 tested, about 20% had one in any assay.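 Negative percent growth values reflect cell death: -40 means 40% of the cells present at the start died, and -100 means all died.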 Values without a mark were called inactive. Calls of active or inactive are those of the source. How the source made its calls: active means growth percent below 10; inactive means the rest.

Common to all, as to test: NCI-60 one-dose screen, 48 h (100 = growth as untreated, 0 = no growth, -100 = all killed)
Assay [1] relates to DU-145 prostate. The following applies: 10 µM unless noted.
Assay [2] relates to K-562 leukemia. To be noted: 10 µM unless noted.
Assay [3] concerns MALME-3M melanoma. To be noted: 10 µM unless noted.
Assay [4] relates to MDA-MB-231 breast. To be noted: 10 µM unless noted.
Assay [5] relates to RXF 393 renal. The following applies: 10 µM unless noted.
In assay [6] the test system is SF-268 CNS. The following applies: 10 µM unless noted.
Assay [7] has as its system SF-295 CNS. The following applies: 10 µM unless noted.
Assay [8] deals with SF-539 CNS. The following applies: 10 µM unless noted.
Assay [9] concerns UACC-257 melanoma. The following applies: 10 µM unless noted.
Assay [10] concerns M14 melanoma. The following applies: 10 µM unless noted.
Assay [11] relates to HCT-15 colon. To be noted: 10 µM unless noted.
Assay [12] deals with HT29 colon. To be noted: 10 µM unless noted.
The test system of assay [13] is U251 CNS. To be noted: 10 µM unless noted.
Assay [14] has as its system PC-3 prostate. To be noted: 10 µM unless noted.
For assay [15], the system named is SK-MEL-5 melanoma. The following applies: 10 µM unless noted.
Assay [16] concerns UACC-62 melanoma. To be noted: 10 µM unless noted.
Assay [17] deals with LOX IMVI melanoma. The following applies: 10 µM.
The test system of assay [18] is SK-MEL-28 melanoma. The following applies: 10 µM unless noted.
In assay [19] the test system is SNB-75 CNS. The following applies: 10 µM unless noted.
The test system of assay [20] is SNB-19 CNS. To be noted: 10 µM unless noted.

As for `Cc1cc(=O)oc2cc(OCCCCOc3ccc(/C=C/C(=O)Nc4ccccc4N)cc3)ccc12`, the growth was 65.7% in [1]; 35% in [2]; 90.8% in assay [3]; 48.2% in assay [4]; 90.9% in [5]; 49.4% in assay [6]. The growth in [7] was 63.1%; in assay [8], 53.1%; in [9], 82.4%; in assay [10], 79.5%; in [11], 75.8%; in [12] it was 91.4%. The growth in [13] was 60.2%; in assay [14], 61%; in assay [15], -66.1% (active); in [16] it was 69.2%; in assay [17] it was 0.965% (active); in assay [18], 81.2%.
Consider `COc1cc2c3c(n(CCCN4CCC[C@@H]4CO)c(=O)c2cc1OC)-c1cc2c(cc1C3=O)OCO2`, for which the growth in [1] is -100% (active); in [2] it was 2.24% (active); in assay [3], -85.6% (active); in assay [4], -93.3% (active); in assay [5] it was -66.5% (active); in [6], -60.8% (active). Moreover, the growth was -86% (active) in assay [7]; -98.2% (active) in assay [8]; 71.2% in assay [9]; -85.9% (active) in assay [10]; -90.9% (active) in [11]; -83.4% (active) in [19]. Also, the growth in assay [20] was -90.1% (active); in [13], -95.1% (active); in assay [14], -17.8% (active); in assay [15] it was -90.8% (active); in assay [16] it was 11.7%; in [17] it was -98.7% (active). The growth in assay [18] is -92.1% (active).
Consider `COc1ccc2oc3c4[nH]c5ccccc5c4c4c(c3c2c1)C(=O)N(C(=O)OC(C)(C)C)C4=O`, for which the growth was 6.06% (active) in [1]; 3.78% (active) in [2]; -24.9% (active) in assay [3]; 8.48% (active) in assay [4]; -0.96% (active) in [5]; 4.9% (active) in assay [6]. The growth in assay [7] is -26.7% (active); in assay [8] it was -24.8% (active); in [9] it was -52.9% (active); in assay [10], -44.6% (active); in assay [11], -23.2% (active); in assay [19], -3.78% (active). For the same compound, the growth in assay [20] was 11.8%; in assay [13], 4.43% (active); in assay [14], -12.9% (active); in [15] it was -99.3% (active); in assay [16] it was -77.3% (active); in assay [18], -45.5% (active).
In the case of `CCCCCCCS(=O)(=O)N1CCCC(C(=O)Nc2nc3ccc(NC(=O)c4ccc(F)c(OC)c4F)cc3s2)C1` (centres undefined), the growth in assay [1] is 63.5%; in [2], 61.8%; in [3], 35.4%; in assay [4], 14.7%; in [5], -48.1% (active); in assay [6], 63.1%. Besides, the growth in [7] is 48.7%; in assay [8], 25.8%; in [9] it was 69%; in [10], 72.5%; in [11] it was 59.6%; in assay [19], 64.7%. Also, the growth was 31.9% in [20]; 38.6% in assay [13]; 40.3% in assay [14]; 55% in [15]; 52.6% in assay [16]; 34% in [17].
Consider `COc1cccc(/C=C/c2nc3ccccc3c(=O)n2CC(=O)Nc2ccc(Cl)cc2)c1`, for which the growth in assay [1] was 68.9%; in assay [2], 84.6%; in assay [3], 67.3%; in assay [4], 27.9%; in [5], 83.5%; in assay [6], 82.3%. In addition, the growth was 61.2% in [7]; 52.7% in [8]; 92.3% in assay [9]; 76.3% in [10]; 88.3% in assay [11]; 76.3% in assay [20]. For the same compound, the growth was 27.8% in assay [13]; 76.3% in assay [14]; 101% in [15]; 95.1% in assay [16]; 39.8% in assay [17]; 99.2% in assay [18].
For `COc1ccc(-c2nc(SC(C)C)nc(NCCc3c[nH]c4ccccc34)c2C#N)cc1`, the growth in assay [1] is 54%; in assay [2] it was 14.5%; in assay [3], 78.8%; in assay [4], 26.6%; in [5], -20.3% (active); in assay [6], 49.8%. The growth in assay [7] was 33.6%; in assay [8], 42.7%; in [9], 82.5%; in [10], 55.7%; in [11], 15.3%; in [12] it was 8.23% (active). The growth in assay [13] was 27.1%; in assay [14], 11.7%; in assay [15] it was 5.52% (active); in [16], 73.6%; in [17], 21.2%; in [18], 69.7%.

The values are drawn from PubChem BioAssay (NCI).
